Assay results taken from the supplement of paper PMC13380429.

System: Vero E6 infected with SARS-CoV-2
Test: inhibition of SARS-CoV-2 cytopathic effect; higher = more antiviral protection, active = above 15
Settings: 48 h

Measured: inhibition of SARS-CoV-2 cytopathic effect

NNCCc1ccccc1 [phenelzine]
inactive: 1 nM 1.22% | 8.33 nM -0.85% | 100 nM -0.27% | 833.33 nM -0.81% | 10000 nM 3%

CN1C[C@H](C(=O)N[C@]2(C)O[C@@]3(O)[C@@H]4CCCN4C(=O)[C@H](Cc4ccccc4)N3C2=O)C[C@@H]2c3cccc4[nH]cc(c34)C[C@H]21 [dihydroergotamine]
inactive: 1 nM 0.49% | 8.33 nM 0.5% | 100 nM 2.21% | 833.33 nM -0.8% | 10000 nM 2.88%

C[C@]12CC[C@H](O)C[C@H]1CC[C@@H]1[C@@H]2CC[C@]2(C)[C@@H](C3=CC(=O)OC3)CC[C@]12O [digitoxigenin]
inactive: 1 nM -1.6% | 8.33 nM -1.96% | 100 nM -11.8% | 833.33 nM -13.3% | 10000 nM -19.4%

Sc1ncnc2nc[nH]c12 [mercaptopurine]
inactive: 1 nM -0.65% | 8.33 nM 1.59% | 100 nM 2.14% | 833.33 nM 1.92% | 10000 nM 0.56%

Cc1cc(C2CCCCC2)n(O)c(=O)c1 [ciclopirox]
inactive: 1 nM 0.88% | 8.33 nM 1.21% | 100 nM 0.99% | 833.33 nM -0.09% | 10000 nM -2.68%

O=C(O)CSCC(=O)NC1CCSC1=O (stereo not given) [erdosteine]
inactive: 1 nM 1.03% | 8.33 nM 2.17% | 100 nM 1.67% | 833.33 nM -2.61% | 10000 nM 1.6%

O=C(O[C@H]1C[N+]2(CCCOc3ccccc3)CCC1CC2)C(O)(c1cccs1)c1cccs1 [aclidinium]
inactive: 1 nM -0.75% | 8.33 nM -1.25% | 100 nM -2.4% | 833.33 nM 1.93% | 10000 nM 1.6%

O=c1c(O)c(-c2cc(O)c(O)c(O)c2)oc2cc(O)cc(O)c12 [myricetin]
inactive: 1 nM -0.44% | 8.33 nM 0.2% | 100 nM 3.15% | 833.33 nM 5.8% | 10000 nM 0.05%

CCOC(=O)NNc1ccc(N(CC)CC(C)O)nn1 (stereo not given) [cadralazine]
inactive: 1 nM -0.85% | 8.33 nM -0.3% | 100 nM -1.93% | 833.33 nM -1.81% | 10000 nM 0.1%

CC(C)c1ccccc1S(=O)(=O)c1cc(N)c2ncccc2c1[N+](=O)[O-]
inactive: 1 nM 1.33% | 8.33 nM 1.24% | 100 nM 0.12% | 833.33 nM 5.82% | 10000 nM 9.31%

COc1ccc(NC(=O)c2ccc(C(=N)N(C)C)cc2)c(C(=O)Nc2ccc(Cl)cn2)c1 [betrixaban]
inactive: 1 nM -1.01% | 8.33 nM 0.96% | 100 nM -0.6% | 833.33 nM 1.17% | 10000 nM -3.48%

CCc1nc(-c2cccc(C)c2)c(-c2ccnc(NC(=O)c3ccccc3)c2)s1
inactive: 1 nM 1.89% | 8.33 nM -0.27% | 100 nM -3.38% | 833.33 nM -1.52% | 10000 nM -4.97%

CCCCNc1nc(N)c2[nH]c(=O)n(Cc3ccc(OCCN(C)C)nc3)c2n1
inactive: 1 nM -1.79% | 8.33 nM 0.48% | 100 nM 2.36% | 833.33 nM -0.4% | 10000 nM -0.44%

CC1=C(CCC(=O)O)c2cc3[nH]c(cc4nc(cc5[nH]c(cc1n2)c(C)c5C(C)O)C(C)=C4C(C)O)c(C)c3CCC(=O)O (stereo not given) [hematoporphyrin]
inactive: 1 nM 0.75% | 8.33 nM 5% | 100 nM 1.48% | 833.33 nM -0.76% | 10000 nM -6.32%

CCCCC/C=C\C/C=C\C/C=C\C/C=C\CCCC(=O)Nc1ccc(O)cc1
inactive: 1 nM -2.34% | 8.33 nM -1.32% | 100 nM 3.11% | 833.33 nM 0.42% | 10000 nM -4.16%

C[C@H](NC[C@H](O)CP(=O)(O)CC1CCCCC1)c1ccc(Cl)c(Cl)c1
inactive: 1 nM 0.9% | 8.33 nM -0.56% | 100 nM -1.52% | 833.33 nM 0.84% | 10000 nM 0.91%

Cc1cc(NS(=O)(=O)c2ccc(N)cc2)no1 [sulfamethoxazole]
inactive: 1 nM 2.98% | 8.33 nM 0.81% | 100 nM 0.9% | 833.33 nM 0.68% | 10000 nM 0.81%

Cc1c[nH]c(=O)n(CCCN2CCN(c3ccccc3OCC(F)(F)F)CC2)c1=O
inactive: 1 nM -2.56% | 8.33 nM 0.88% | 100 nM -3.18% | 833.33 nM -1.23% | 10000 nM -1.99%

CC[C@H](c1ccc(O)cc1)[C@@H](CC)c1ccc(O)cc1 [hexestrol]
inactive: 1 nM -3.59% | 8.33 nM -0.58% | 100 nM -0.76% | 833.33 nM -3.14% | 10000 nM 2.9%

C[C@H](Cc1cc2c(c(C(N)=O)c1)N(CCCO)CC2)NCCOc1ccccc1OCC(F)(F)F [silodosin]
inactive: 1 nM 3.7% | 8.33 nM -1.05% | 100 nM 2.16% | 833.33 nM 2.24% | 10000 nM 3.11%
